{
  "source": "PubChem BioAssay (EPA / NIEHS)",
  "note": "Where a structure was tested more than once in an assay, its records may differ in their call. Active and inactive are the calls of the source. The calls were made as follows: active = hit-call score of the fitted dose curve at least 0.9, where 1 is the maximum; inactive = score below 0.9.",
  "data": [
    {"read-out": "urokinase plasminogen activator (uPA), PLAU (gene 5328)", "assay": "BSK_BE3C_uPA: BioMAP Diversity Plus: BE3C Assay for urokinase plasminogen activator (uPA) Biomarker Activity (AID 2283038)", "conditions": "primary human bronchial epithelial cells; actives raise or lower the signal", "procedure": "BSK_BE3C is a cell-based, multiplexed-readout assay that uses bronchial epithelial cell, a human lung primary cell, with measurements taken at 24 hours after chemical dosing in a 96-well plate.BSK_BE3CA is an assay component measured in the BSK_BE3C assay. It measures uPA antibody related to regulation of gene expression using ELISA technology.Data from the assay component BSK_BE3CA was analyzed into 1 assay endpoint. This assay endpoint, BSK_BE3CA, was analyzed with bidirectional fitting relative to DMSO as the negative control and baseline of activity. Using a type of binding reporter, gain or loss-of-signal activity can be used to understand changes in the signaling as they relate to the gene PLAU. Furthermore, this assay endpoint can be referred to as a primary readout, because this assay has produced multiple assay endpoints where this one serves a signaling function. To generalize the intended target to other relatable targets, this assay endpoint is annotated to the protease intended target family, where the subfamily is serine protease.\nThe levels of cell surface (or secreted, indicated by the prefix \"s\") biomarker endpoints were measured by ELISA. Overt cytotoxicity to cells in confluent adherent cultures (all systems other than the BT system) was assessed by measuring total protein levels using sulforhodamine B (SRB) staining in parallel cultures at the time of biomarker measurements, indicated as SRB endpoints. For proliferation assays for adherent cell types, individual cell types are cultured at sub-confluence and relative cell numbers quantified by SRB staining at time points optimized for each system (48 h: 3C and CASM3C systems; 72 h: BT and HDF3CGF systems; 96 h: SAg system). SRB was performed by staining cells with 0.1% SRB after fixation with 10% TCA and reading wells at 560 nm.Viability and proliferation of PBMC (T cells) was quantified by Alamar Blue reduction for the SAg and BT systems. For PBMC viability (referred to as PBMC Cytotoxicity within the assay endpoint names), cells were plated (75,000/well in a 96-well plate) and then chemical samples added for 1 h before addition of activators, SEB and TSST-1 (20 ng/mL final concentration each). Cells were incubated for 90 h. Then, Alamar Blue (20 uL/well) (Invitrogen, Cat DAL1100) was added for 6 h, and the plates were read with a fluorescence microplate reader at 546/580 nm (excitation/emission). For PBMC proliferation, cells were plated and activated as above but incubated for only 16 h prior to addition of Alamar Blue. Plates were read after 6 h.", "values": [
      {"smiles": "O=c1c2ccccc2c(=O)c2c1cc(Cl)c1[nH]c3c([nH]c12)c(Cl)cc1c(=O)c2ccccc2c(=O)c13", "outcome": "inactive"},
      {"smiles": "[Cd+2].[Cl-].[Cl-]", "AC50": "29.9 µM (active)", "outcome": "inactive"},
      {"smiles": "Oc1cc(Cl)ccc1Cl", "outcome": "inactive"},
      {"smiles": "CC(C)CCCCCCCOC(=O)c1ccccc1C(=O)OCCCCCCCC(C)C", "outcome": "inactive"},
      {"smiles": "O=C(O)CCCc1ccc(N(CCCl)CCCl)cc1", "outcome": "inactive", "AC50": "8.11 µM (active)"},
      {"smiles": "COc1ccc(CO)cc1", "outcome": "inactive"},
      {"smiles": "COCC(=O)N(c1c(C)cccc1C)N1CCOC1=O", "outcome": "inactive"},
      {"smiles": "O=S(=O)(c1ccccc1)c1ccccc1", "outcome": "inactive"},
      {"smiles": "c1ccc(Nc2ccc3ccccc3c2)cc1", "outcome": "inactive"},
      {"smiles": "N#CCCCCC#N", "outcome": "inactive"},
      {"smiles": "CC(C)CCCCCCCOP(=O)(Oc1ccccc1)Oc1ccccc1", "outcome": "inactive"},
      {"smiles": "O=[N+]([O-])C=Cc1ccccc1", "AC50": "1.03 µM (active)"},
      {"smiles": "CNC(=O)Oc1cc(C)c(SC)c(C)c1", "outcome": "inactive"},
      {"smiles": "CC(=O)/C=C/c1ccccc1", "outcome": "inactive"},
      {"smiles": "C=CC(=O)OCC(CC)CCCC", "note": "(stereo not given)", "outcome": "inactive"},
      {"smiles": "COC(C)(C)CCC[C@H](C)C/C=C/C(C)=C/C(=O)OC(C)C", "outcome": "inactive"},
      {"smiles": "O=C1C(Cl)=C(Cl)C(=O)C(Cl)=C1Cl", "outcome": "inactive"},
      {"smiles": "CCc1cc(C)cc(CC)c1-c1c(OC(=O)C(C)(C)C)n2n(c1=O)CCOCC2", "outcome": "inactive"},
      {"smiles": "O=C(CCl)c1ccccc1", "AC50": "36.2 µM (active)"},
      {"smiles": "CC1(C)[C@H](C(=O)O[C@H](C#N)c2cccc(Oc3ccccc3)c2)[C@@H]1C=C(Br)Br", "outcome": "inactive"},
      {"smiles": "CC(C)COP(=O)(OCC(C)C)OCC(C)C", "outcome": "inactive"},
      {"smiles": "CC(C)(C)C(O)C(Oc1ccc(-c2ccccc2)cc1)n1cncn1", "note": "(stereo not given)", "outcome": "inactive"},
      {"smiles": "CCCC[N+](CCCC)(CCCC)CCCC", "outcome": "inactive"},
      {"smiles": "CCCOC(=O)c1ccccc1C(=O)OCCC", "outcome": "inactive"},
      {"smiles": "O=[N+]([O-])O", "outcome": "inactive"},
      {"smiles": "C=CCN(CC=C)C(=O)C(Cl)Cl", "outcome": "inactive"},
      {"smiles": "Clc1ccc(-c2ccccc2)cc1", "outcome": "inactive"},
      {"smiles": "CC(C)(c1cc(Cl)c(O)c(Cl)c1)c1cc(Cl)c(O)c(Cl)c1", "outcome": "inactive"},
      {"smiles": "O=C1C=CC(=O)C=C1", "outcome": "inactive"},
      {"smiles": "CCCCCCCCCCCC#N", "outcome": "inactive"},
      {"smiles": "O=c1[nH]c(Cl)c(Cl)cc1Cl", "outcome": "inactive"},
      {"smiles": "CC(C)(C)C(=O)CCl", "outcome": "inactive"},
      {"smiles": "Oc1ccc(C2(c3ccc(O)cc3)c3ccccc3-c3ccccc32)cc1", "outcome": "inactive", "AC50": "0.15 µM (active)"},
      {"smiles": "CCC(C)c1cc([N+](=O)[O-])cc([N+](=O)[O-])c1OC(=O)C=C(C)C", "note": "(stereo not given)", "AC50": "31.9 µM (active)"},
      {"smiles": "Nc1ccc(-c2ccc(N)c(N)c2)cc1N", "outcome": "inactive"},
      {"smiles": "Cc1ccc(OP(=O)(Oc2ccc(C)cc2)Oc2ccc(C)cc2)cc1", "note": "(tested in a mixture with another compound)", "outcome": "inactive"},
      {"smiles": "O=[N+]([O-])c1ccc(Cl)cc1", "outcome": "inactive"}
    ]}
  ]
}
